Records with an inconclusive call do not appear. Active and inactive are the calls of the source.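 The calls were made as follows, unless noted: active = GFP response, as percent of the DMSO control, above the screen-wide mean plus 3 SD, about 139; inconclusive = no response measured because the compound's own fluorescence interfered; inactive = the rest.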
Experiments:
[1] = rapamycin-like changes in RPL19A-GFP expression – cell-based, S. cerevisiae, multiplex flow cytometry, primary screen (AID 1862; in the data active = percent of DMSO control GFP below about 86%;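 also: lower values mimic rapamycin by blocking the RPL19A rise seen in DMSO cells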); conditions: S. cerevisiae RPL19A-GFP strain, flow cytometry fluorescence, 3 h; at 10 µM; stronger effect = lower value
[2] = TOR pathway GLN3 branch reporter MEP2-GFP changes – S. cerevisiae, multiplex flow cytometry, primary screen (AID 1867);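 also: median GFP channel fluorescence of barcode-gated MEP2-GFP cells measured by flow cytometry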; conditions: S. cerevisiae MEP2-GFP strain, 3 h, at 10 µM, stronger effect = higher value, 100% means same as DMSO wells
[3] = TOR pathway RTG branch CIT2 reporter changes – S. cerevisiae, GFP fusion, multiplex flow cytometry, primary screen (AID 1870;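 active = percent response above a set limit, the screen-wide mean plus 3 SD, cut at about 130% in these data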;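 also: barcoded CIT2-GFP strain pooled with four other GFP strains with rapamycin as positive control; median GFP fluorescence per well over plate mean of DMSO wells so 100% = DMSO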); conditions: S. cerevisiae CIT2-GFP expression, 3 h, at 10 µM, stronger effect = higher value
[4] = TOR pathway LAP4-GFP level changes – S. cerevisiae, multiplex flow cytometry, primary screen (AID 1873;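 active = GFP signal, as percent of the solvent control, above the screen mean plus 3 SD, about 149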); conditions: S. cerevisiae LAP4-GFP expression, 3 h, at 10 µM, stronger effect = higher value
[5] = yeast AGP1-GFP level changes, GLN3 branch – cell-based, multiplex flow cytometry, S. cerevisiae, primary screen (AID 1887;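 active = GFP signal above the screen-wide mean plus 3 SD, that is over about 124.5% of the solvent control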;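 also: AGP1-GFP fusion strain of S. cerevisiae within a five-strain barcoded multiplex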); conditions: 3 h, at 10 µM, stronger effect = higher value
[6] = reduced mouse 2C T cell binding to pMHC/ICAM-1 vesicles – MLPCN validation set, flow cytometry, LFA-1/ICAM-1 modulator project, pilot screen (AID 2523;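 active = response below a set limit, under 55% cells CD8-positive and vesicle-bound, and CD8 cells' 90th-percentile brightness under 279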;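 as to vesicle binding response: mean PE anti-B7-1 fluorescence of CD8+ cells relative to row control; 100% = QL9-loaded vesicles with DMSO vehicle in the same plate row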); conditions: 2C mouse CD8+ T cells, at 7 µM, stronger effect = lower value; double positive events: measured here: CD8+/vesicle+ event percentage
[7] = molecular target: Integrin beta-1 (Homo sapiens) + Integrin alpha-4 (Homo sapiens) (UniProt P13612+P05556); experiment: alpha4beta1 integrin LIBS antibody binding reduction – U937 cells, HUTS-21 mAb, flow cytometry, validation set, VLA-4 allosteric modulator project, pilot screen (AID 2674;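 active = inhibition above 50%, about 3 SD of the validation set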;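 also: antibody binding induced by the VLA-4 ligand LDV present at three times its Kd; 0% = LDV ligand with antibody and no compound and 100% = antibody without LDV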); conditions: HUTS-21 LIBS mAb binding, at 6.7 µM, stronger effect = higher value, binding induced by LDV ligand
Sequence of Integrin beta-1 (Homo sapiens) + Integrin alpha-4 (Homo sapiens) (P05556 whole entry, looked up): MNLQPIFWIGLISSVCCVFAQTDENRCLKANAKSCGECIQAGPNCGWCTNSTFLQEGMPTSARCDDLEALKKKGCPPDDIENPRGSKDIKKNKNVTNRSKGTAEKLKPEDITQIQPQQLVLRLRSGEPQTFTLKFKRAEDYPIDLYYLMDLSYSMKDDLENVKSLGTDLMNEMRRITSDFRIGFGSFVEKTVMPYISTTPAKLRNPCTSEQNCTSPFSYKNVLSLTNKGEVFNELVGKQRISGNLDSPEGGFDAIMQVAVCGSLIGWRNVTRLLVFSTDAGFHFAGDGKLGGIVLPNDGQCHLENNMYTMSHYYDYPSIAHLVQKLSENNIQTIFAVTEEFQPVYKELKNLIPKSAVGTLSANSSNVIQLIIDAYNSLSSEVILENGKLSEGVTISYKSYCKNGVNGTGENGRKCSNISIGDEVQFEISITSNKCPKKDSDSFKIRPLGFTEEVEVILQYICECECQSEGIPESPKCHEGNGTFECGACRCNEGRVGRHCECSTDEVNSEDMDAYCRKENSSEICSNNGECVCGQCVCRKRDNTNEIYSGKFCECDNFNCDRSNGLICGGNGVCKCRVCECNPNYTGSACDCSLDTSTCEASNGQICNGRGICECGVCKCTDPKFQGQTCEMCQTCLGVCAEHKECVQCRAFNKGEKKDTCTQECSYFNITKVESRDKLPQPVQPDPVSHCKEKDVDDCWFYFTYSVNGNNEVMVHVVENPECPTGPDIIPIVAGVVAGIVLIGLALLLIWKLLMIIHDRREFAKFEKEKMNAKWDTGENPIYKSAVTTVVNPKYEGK
Sequence of Integrin beta-1 (Homo sapiens) + Integrin alpha-4 (Homo sapiens) (P13612 whole entry, looked up): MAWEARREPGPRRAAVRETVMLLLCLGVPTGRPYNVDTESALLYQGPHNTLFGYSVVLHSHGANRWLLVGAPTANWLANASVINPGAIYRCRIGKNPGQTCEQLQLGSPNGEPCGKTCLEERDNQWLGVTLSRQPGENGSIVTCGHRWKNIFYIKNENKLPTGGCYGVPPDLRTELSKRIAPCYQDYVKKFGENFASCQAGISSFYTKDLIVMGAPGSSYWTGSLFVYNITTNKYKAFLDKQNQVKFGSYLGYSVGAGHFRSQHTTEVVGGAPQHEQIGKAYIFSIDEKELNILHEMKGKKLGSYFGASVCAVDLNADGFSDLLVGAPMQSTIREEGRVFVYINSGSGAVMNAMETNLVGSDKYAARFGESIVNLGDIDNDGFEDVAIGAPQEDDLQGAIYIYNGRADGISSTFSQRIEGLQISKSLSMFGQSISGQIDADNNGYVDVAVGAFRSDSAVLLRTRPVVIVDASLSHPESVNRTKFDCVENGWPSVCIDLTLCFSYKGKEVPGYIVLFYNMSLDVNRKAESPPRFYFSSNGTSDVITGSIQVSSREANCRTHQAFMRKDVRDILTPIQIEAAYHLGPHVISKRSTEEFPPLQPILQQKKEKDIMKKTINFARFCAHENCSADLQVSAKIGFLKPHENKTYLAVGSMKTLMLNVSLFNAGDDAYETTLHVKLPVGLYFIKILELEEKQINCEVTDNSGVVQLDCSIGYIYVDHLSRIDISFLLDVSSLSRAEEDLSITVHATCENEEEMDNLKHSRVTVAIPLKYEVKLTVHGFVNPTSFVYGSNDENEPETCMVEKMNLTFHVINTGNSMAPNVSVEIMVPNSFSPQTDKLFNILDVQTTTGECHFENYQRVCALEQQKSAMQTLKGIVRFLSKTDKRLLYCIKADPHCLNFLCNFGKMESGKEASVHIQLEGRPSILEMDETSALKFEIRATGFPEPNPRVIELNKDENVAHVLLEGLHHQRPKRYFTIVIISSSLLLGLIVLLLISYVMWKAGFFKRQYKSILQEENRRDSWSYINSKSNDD

[8] = calorie-restriction mimetic ROS inhibitors, yeast – validation compound set, pilot screen (AID 2706;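 active = superoxide response below 65% of plate, a cut near 3 SD across the whole screen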;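 also: yeast exposed to compound for one week at 30 degrees C before staining; 100% = mean of all compound wells on the same plate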); conditions: S. cerevisiae aging, superoxide DHE fluorescence; at 10 µM; stronger effect = lower value
[9] = molecular target: Beta-adrenergic receptor kinase 1 (Homo sapiens) (UniProt P25098); experiment: GRK2 binders displacing RNA aptamer, biochemical, validation, human GRK2, bead flow cytometry (AID 488806;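 active = aptamer binding inhibition above 30%, about 3 SD of noise from non-fluorescent compounds; inactive = inhibition at or below 30%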); conditions: bead-bound GRK2, FAM-aptamer displacement, at 10 µM, stronger effect = higher value
Sequence of Beta-adrenergic receptor kinase 1 (Homo sapiens) (P25098 whole entry, looked up): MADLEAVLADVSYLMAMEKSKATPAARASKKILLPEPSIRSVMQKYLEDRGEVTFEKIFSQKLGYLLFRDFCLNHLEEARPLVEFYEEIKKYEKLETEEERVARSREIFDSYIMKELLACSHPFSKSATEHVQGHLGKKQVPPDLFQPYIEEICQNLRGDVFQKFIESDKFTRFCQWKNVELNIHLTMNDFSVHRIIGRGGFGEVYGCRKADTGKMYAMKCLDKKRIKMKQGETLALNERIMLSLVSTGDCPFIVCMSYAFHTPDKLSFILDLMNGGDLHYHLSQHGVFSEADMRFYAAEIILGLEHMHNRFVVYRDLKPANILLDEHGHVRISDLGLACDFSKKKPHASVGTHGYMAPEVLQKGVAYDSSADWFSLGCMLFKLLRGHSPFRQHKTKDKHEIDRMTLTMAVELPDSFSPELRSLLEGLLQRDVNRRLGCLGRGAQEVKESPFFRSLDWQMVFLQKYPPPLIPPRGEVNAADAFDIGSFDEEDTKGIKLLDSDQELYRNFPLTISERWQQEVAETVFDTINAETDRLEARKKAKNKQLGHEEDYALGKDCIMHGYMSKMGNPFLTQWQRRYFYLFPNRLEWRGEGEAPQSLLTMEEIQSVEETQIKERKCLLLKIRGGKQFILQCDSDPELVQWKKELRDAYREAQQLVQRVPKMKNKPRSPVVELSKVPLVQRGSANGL

[10] = molecular target: Beta-2 adrenergic receptor (Homo sapiens) (UniProt P07550); experiment: agonist-induced loss of surface beta2AR – cell-based, FAP fluorogen, flow cytometry, validation set, pilot screen (AID 504459;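 active = percent response above 42, roughly 3 SD of non-fluorescent test compounds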;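 also: agonist-driven loss of surface beta2AR via internalization measured by FAP dye flow cytometry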); conditions: Am2.2-beta2AR cells, at 10 µM, stronger effect = higher value
Sequence of Beta-2 adrenergic receptor (Homo sapiens) (P07550 whole entry, looked up): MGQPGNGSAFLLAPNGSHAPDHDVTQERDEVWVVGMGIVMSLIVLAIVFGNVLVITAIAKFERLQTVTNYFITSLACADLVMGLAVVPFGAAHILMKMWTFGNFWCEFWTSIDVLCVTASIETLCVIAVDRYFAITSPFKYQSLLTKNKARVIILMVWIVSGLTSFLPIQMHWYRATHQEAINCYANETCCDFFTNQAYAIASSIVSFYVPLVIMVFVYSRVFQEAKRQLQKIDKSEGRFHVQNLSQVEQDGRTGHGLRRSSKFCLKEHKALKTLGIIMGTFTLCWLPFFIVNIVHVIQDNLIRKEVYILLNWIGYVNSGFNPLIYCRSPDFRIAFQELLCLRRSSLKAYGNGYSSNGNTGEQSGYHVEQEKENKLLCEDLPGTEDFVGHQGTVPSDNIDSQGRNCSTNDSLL

[11] = molecular target: AP-2 complex subunit beta (Homo sapiens) (UniProt P63010); experiment: beta-arrestin/AP2 interaction blockers – biochemical, validation set, GST-AP2 beads, flow cytometry, pilot screen (AID 504541;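 active = inhibition above 54%, about 3 SD of non-fluorescent compounds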;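 also: AP2 carries R879A mutation and is captured from E. coli lysate; bead-bound FITC arrestin peptide fluorescence measuring arrestin peptide binding to AP2; 0% = DMSO wells and 100% = excess unlabeled arrestin peptide control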); conditions: FITC arrestin peptide, at 10 µM, stronger effect = higher value, AP2 beta2 appendage fragment, R879A mutant
Sequence of AP-2 complex subunit beta (Homo sapiens) (P63010 whole entry, looked up, the tested form may be a part, one chain of several): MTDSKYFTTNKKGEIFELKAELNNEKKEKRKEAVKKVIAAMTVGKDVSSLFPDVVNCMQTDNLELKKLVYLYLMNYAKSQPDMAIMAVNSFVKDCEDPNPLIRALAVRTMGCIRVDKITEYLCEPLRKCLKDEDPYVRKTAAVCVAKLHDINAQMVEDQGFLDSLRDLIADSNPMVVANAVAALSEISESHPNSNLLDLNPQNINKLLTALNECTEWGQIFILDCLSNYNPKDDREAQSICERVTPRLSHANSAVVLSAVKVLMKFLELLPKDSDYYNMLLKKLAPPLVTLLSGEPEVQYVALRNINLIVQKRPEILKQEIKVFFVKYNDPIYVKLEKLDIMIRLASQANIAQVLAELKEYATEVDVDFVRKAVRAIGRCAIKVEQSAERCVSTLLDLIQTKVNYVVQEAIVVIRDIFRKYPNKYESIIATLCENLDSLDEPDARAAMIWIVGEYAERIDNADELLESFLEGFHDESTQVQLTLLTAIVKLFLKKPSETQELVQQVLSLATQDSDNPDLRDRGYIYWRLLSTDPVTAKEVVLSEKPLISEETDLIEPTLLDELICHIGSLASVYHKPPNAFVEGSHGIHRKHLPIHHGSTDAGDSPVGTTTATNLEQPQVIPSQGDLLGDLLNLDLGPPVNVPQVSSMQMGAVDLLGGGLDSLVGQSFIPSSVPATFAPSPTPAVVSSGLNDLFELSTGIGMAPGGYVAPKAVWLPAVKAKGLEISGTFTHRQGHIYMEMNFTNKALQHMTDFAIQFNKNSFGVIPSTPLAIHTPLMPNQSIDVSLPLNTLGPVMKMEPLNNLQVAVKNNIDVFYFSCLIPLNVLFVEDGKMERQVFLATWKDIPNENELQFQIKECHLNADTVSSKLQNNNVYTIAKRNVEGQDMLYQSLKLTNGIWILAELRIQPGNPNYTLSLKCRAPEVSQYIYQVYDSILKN

[12] = cytosolic pH regulators acting via V-ATPase – S. cerevisiae, pHLuorin, HTS validation (AID 504600; in the data active = response above about 15%;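 also: plate controls were DMSO for no effect and reference compound for full effect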); conditions: V-ATPase proton transport, at 10 µM, stronger effect = higher value
[13] = system: anti-desmoglein-3 scFv antibody binding to human DSG3; experiment: blockers of pathogenic pemphigus antibody–desmoglein-3 binding – biochemical, validation compound set, bead-based, flow cytometry, pilot screen (AID 588368;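 active = binding below the plate cutoff, the plate median minus 3 SD, with a reading above zero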;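 also: signal is the median channel fluorescence of bead-bound GFP antibody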); conditions: Protein G beads, DSG3-Fc, scFv-GFP binding, at 10 µM, stronger effect = lower value
[14] = Nile Red efflux blockade in pump-expressing yeast – validation compound set, multiplex, phenotypic, pilot screen (AID 588506;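 active = efflux inhibition above 0.42, the validation set average plus 4 SD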;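 also: Nile Red retained in cells so higher fluorescence means more efflux inhibition; 0 = negative control wells and 1 = enniatin B 25 µM full block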); conditions: S. cerevisiae pump-expressing triplex, Nile Red efflux flow cytometry; at 10 µM; stronger effect = higher value; the pumps come from Candida albicans
[15] = molecular target: ATP-binding cassette sub-family B member 6 (Homo sapiens) (UniProt Q9NP58); experiment: blockers of ABCB6-driven porphyrin uptake – K562-ABCB6 cells, flow cytometry, validation set, pilot screen (AID 588550;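 active = inhibition above the screen-wide mean plus 3 SD, about 51%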;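 also: 0% = DMSO wells and 100% = benzethonium chloride 70 µM positive control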); conditions: K562-ABCB6 porphyrin accumulation, 1 h, at 10 µM, stronger effect = higher value
Sequence of ATP-binding cassette sub-family B member 6 (Homo sapiens) (Q9NP58 whole entry, looked up): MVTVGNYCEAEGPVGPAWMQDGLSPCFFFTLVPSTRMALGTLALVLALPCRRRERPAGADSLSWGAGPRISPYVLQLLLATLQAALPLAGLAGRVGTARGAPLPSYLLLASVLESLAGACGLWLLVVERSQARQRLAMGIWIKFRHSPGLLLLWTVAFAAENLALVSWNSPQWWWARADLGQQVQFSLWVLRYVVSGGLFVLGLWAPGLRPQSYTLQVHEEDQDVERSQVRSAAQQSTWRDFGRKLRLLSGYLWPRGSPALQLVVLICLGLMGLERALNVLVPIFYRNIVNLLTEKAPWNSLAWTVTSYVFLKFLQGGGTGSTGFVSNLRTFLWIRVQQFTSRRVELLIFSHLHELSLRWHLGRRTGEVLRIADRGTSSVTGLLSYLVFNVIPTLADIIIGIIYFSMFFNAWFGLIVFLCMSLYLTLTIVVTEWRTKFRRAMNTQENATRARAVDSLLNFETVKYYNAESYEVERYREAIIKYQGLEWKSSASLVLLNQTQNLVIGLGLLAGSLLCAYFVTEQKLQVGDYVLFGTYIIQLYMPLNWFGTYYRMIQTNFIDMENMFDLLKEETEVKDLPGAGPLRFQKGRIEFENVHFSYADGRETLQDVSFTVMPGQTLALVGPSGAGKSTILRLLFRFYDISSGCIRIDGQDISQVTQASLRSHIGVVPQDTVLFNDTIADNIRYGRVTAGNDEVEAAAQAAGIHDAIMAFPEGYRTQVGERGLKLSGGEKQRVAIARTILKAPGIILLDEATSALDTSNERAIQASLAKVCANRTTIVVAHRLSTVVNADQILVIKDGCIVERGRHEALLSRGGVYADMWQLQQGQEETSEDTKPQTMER

[16] = AML differentiation inducers, ER-HoxA9 marrow cells – cell-based, GFP/MAC1 double positive, flow cytometry, validation set, primary screen (AID 588685;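 active = differentiation response of at least 50%, scaled between solvent and reference control, from cells with both markers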;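 also: compound exposure lasts four days before antibody staining and flow analysis; 0% = DMSO wells and 100% = 5 µM fulvestrant positive control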); conditions: stronger effect = higher value, normalized: vehicle 0, fulvestrant 100

SMILES | percent of DMSO control GFP [1] | GFP response vs DMSO [2] | percent response of DMSO control [3] | GFP response vs DMSO [4] | GFP response, % of DMSO [5] | double positive events [6] [%] | vesicle binding response [6] | inhibition [7] | superoxide response (% of plate) [8] | aptamer binding inhibition [9] | response [10] | inhibition [11] | response [12] | binding (% of control) [13] | efflux inhibition (fraction of control) [14] | inhibition [15] | differentiation response [16]
COc1ccccc1C(CCN(Cc1ccccc1)C(C)=O)c1ccco1 (stereo not drawn) | 91.5% (inactive) | 130% (inactive) | 103% (inactive) | 78.7% (inactive) | 88% (inactive) | 56.4 | 145% (inactive) | 8.4% (inactive) | 122% (inactive) | 6% (inactive) | -11.5% (inactive) | 2.58% (inactive) | 0.45% (inactive) | 102% (inactive) | 0.12 (inactive) | 15% (inactive) | 1.64% (inactive)
CCc1oc2ccccc2c1C(=O)c1cc(Br)c(O)c(Br)c1 | 92.2% (inactive) | 117% (inactive) | 106% (inactive) | 78.1% (inactive) | 91% (inactive) | 65.3 | 165% (inactive) | 7.43% (inactive) | 118% (inactive) | 4% (inactive) | 2.6% (inactive) | -0.81% (inactive) | 15.2% (active) | 102% (inactive) | 0.01 (inactive) | 12% (inactive) | 9.83% (inactive)
COc1ccc2oc(C)c(C(N)=O)c2c1 | 99.5% (inactive) | 109% (inactive) | 91% (inactive) | 118% (inactive) | 102% (inactive) | 61.6 | 132% (inactive) | 6.4% (inactive) | 96% (inactive) | 4% (inactive) | -0.3% (inactive) | 7.21% (inactive) | -6.34% (inactive) | 100% (inactive) | -0.21 (inactive) | -9% (inactive) | -8.8% (inactive)
Cc1ccc(S(=O)(=O)N[C@@H](C)C(=O)N2CCC(C(=O)N3CCC[C@H]3C(=O)O)CC2)cc1 | 95% (inactive) | 129% (inactive) | 103% (inactive) | 79.2% (inactive) | 88.4% (inactive) | 71 | 174% (inactive) | 3.55% (inactive) | 92.7% (inactive) | 9% (inactive) | -2.38% (inactive) | -9.12% (inactive) | -1.19% (inactive) | 100% (inactive) | -0.2 (inactive) | 8% (inactive) | 0% (inactive)
c1ccc(-c2ccccn2)nc1 | 103% (inactive) | 112% (inactive) | 107% (inactive) | 101% (inactive) | 102% (inactive) | 54.1 | 157% (inactive) | 6.95% (inactive) | 96.7% (inactive) | 8% (inactive) | -1.6% (inactive) | -7.99% (inactive) | -2.77% (inactive) | 101% (inactive) | -0.08 (inactive) | 55% (active) | -4.57% (inactive)
Cc1cc(OCC(=O)C(C)(C)C)c2c(C)c(C)c(=O)oc2c1 | 102% (inactive) | 103% (inactive) | 94.8% (inactive) | 118% (inactive) | 98.8% (inactive) | 60.4 | 213% (inactive) | 2.3% (inactive) | 102% (inactive) | 7% (inactive) | -4.14% (inactive) | 27.4% (inactive) | -7.2% (inactive) | 101% (inactive) | 0.26 (inactive) | 3% (inactive) | 4% (inactive)
C[C@]12CC[C@@H]3c4ccc(O)cc4CC[C@H]3[C@@H]1CC[C@@H]2OC(=O)CCC(=O)O | 102% (inactive) | 103% (inactive) | 91.3% (inactive) | 127% (inactive) | 98.6% (inactive) | 62.4 | 223% (inactive) | -15.8% (inactive) | 86% (inactive) | -7% (inactive) | 3.34% (inactive) | 50.5% (inactive) | -4.55% (inactive) | 105% (inactive) | 0.46 (active) | -12% (inactive) | 42.2% (inactive)
COc1ccc(-c2cc(C(=O)N3CCOCC3)c3cc(C)ccc3n2)cc1 | 91.1% (inactive) | 102% (inactive) | 101% (inactive) | 110% (inactive) | 107% (inactive) | 73.1 | 206% (inactive) | -8.78% (inactive) | 92% (inactive) | 1% (inactive) | -16.3% (inactive) | 9.71% (inactive) | -6.37% (inactive) | 104% (inactive) | -0.09 (inactive) | 7% (inactive) | 9.79% (inactive)
COc1ccc(C2CC(c3c(O)cc(C)oc3=O)=NCCS2)c(OC)c1 (stereo not drawn) | 102% (inactive) | 108% (inactive) | 111% (inactive) | 86.8% (inactive) | 96.4% (inactive) | 64.5 | 818% (inactive) | 36.9% (inactive) | 92% (inactive) | 1% (inactive) | 19.6% (inactive) | 1.7% (inactive) | 0.66% (inactive) | 108% (inactive) | 0.14 (inactive) | -46% (inactive) | -4.64% (inactive)

From PubChem BioAssay
